Assay in all cases: DAPPL (digital affinity profiling via proximity ligation, sequencing); 10 mM Tris-HCl pH 7.5, 50 mM NaCl, 1 mM DTT, 4% glycerol, room temperature, 30 min; GST-TFs on glutathione beads, 16-mer random dsDNA library, 0.1% formaldehyde crosslink after washing; high values mean tight binding
One experiment concerns the target T1, FLI1 (Homo sapiens, UniProt Q01543 1-452).
T1 sequence: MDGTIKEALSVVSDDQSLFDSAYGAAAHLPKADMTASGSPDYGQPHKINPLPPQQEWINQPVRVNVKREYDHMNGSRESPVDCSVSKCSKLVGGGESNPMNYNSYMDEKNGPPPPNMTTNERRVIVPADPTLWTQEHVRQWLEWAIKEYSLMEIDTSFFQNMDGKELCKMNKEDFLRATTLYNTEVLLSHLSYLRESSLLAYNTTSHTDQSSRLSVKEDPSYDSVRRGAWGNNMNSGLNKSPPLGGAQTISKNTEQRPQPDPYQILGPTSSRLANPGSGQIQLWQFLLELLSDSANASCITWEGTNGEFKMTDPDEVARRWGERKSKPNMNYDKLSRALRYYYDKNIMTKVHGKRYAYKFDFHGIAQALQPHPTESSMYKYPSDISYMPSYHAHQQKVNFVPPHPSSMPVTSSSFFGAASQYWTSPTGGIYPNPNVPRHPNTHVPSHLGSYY
The conditions noted are these: protein: recombinant; tags: N-terminal GST; dsDNA, one strand shown. The procedure, abridged:
(§1)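 Beads coated with glutathione captured GST-fused human transcription factors that had been expressed in yeast, and the factors were then given DNA barcodes and pooled with a tag-only sample. The pools were incubated with 200 nmole of a random double-stranded 16-mer DNA library in Tris/NaCl/DTT/glycerol buffer for 30 min at room temperature, washed, crosslinked with 0.1% formaldehyde and proximity-ligated with BsaI/T4 ligase at 37 °C for 1 h. PCR amplification and Illumina NextSeq500 sequencing came last. Binding signal is each hexamer's read frequency for a factor divided by its frequency for the tag-only sample.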

A further experiment has as its target T2, ELK1 (Homo sapiens, UniProt P19419 1-428).
T2 sequence: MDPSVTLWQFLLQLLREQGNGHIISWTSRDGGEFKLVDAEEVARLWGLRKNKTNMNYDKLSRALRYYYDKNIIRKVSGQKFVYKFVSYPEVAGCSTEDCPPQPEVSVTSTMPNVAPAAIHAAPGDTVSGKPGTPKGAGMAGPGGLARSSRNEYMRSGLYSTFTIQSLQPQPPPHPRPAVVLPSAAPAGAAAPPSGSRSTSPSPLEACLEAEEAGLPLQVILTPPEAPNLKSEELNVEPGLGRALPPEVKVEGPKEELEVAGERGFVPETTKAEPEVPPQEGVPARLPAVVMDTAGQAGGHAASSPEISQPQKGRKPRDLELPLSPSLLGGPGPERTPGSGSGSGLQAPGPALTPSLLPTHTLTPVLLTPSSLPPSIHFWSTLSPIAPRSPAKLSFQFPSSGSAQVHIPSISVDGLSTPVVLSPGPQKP
To be noted: protein: recombinant; tags: N-terminal GST; dsDNA, one strand shown. The procedure, abridged:
as §1

Another experiment has as its target T3, GABPA (Homo sapiens, UniProt Q06546 1-454).
T3 sequence: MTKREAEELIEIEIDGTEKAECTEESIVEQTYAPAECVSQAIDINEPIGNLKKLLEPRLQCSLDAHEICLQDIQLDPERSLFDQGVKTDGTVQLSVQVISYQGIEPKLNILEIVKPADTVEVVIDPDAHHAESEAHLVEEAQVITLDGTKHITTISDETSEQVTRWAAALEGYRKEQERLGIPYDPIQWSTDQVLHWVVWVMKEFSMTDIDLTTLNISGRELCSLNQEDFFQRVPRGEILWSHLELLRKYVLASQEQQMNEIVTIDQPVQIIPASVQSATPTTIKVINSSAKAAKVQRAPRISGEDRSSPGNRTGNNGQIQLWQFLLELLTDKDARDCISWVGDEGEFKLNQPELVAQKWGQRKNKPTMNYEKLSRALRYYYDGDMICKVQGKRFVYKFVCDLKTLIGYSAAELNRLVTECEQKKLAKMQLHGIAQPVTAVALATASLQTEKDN
The conditions noted are these: protein: recombinant; tags: N-terminal GST; dsDNA, one strand shown. The procedure, abridged: as §1

For the next experiment, the target named is T4, ERG (Homo sapiens, UniProt P11308 1-479).
T4 sequence: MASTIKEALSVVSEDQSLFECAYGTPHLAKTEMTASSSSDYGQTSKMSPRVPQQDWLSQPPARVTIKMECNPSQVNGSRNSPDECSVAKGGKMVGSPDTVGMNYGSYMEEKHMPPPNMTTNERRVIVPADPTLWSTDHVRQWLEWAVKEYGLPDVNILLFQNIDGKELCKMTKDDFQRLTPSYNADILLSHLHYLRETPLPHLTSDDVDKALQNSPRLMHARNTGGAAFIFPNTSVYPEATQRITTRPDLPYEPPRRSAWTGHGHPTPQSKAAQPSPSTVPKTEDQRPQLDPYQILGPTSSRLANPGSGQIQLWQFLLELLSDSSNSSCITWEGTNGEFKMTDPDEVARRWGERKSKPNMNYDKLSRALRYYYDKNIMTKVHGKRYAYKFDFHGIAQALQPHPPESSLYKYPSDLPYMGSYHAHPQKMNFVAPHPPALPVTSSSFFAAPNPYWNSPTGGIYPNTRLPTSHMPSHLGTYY
To be noted: protein: recombinant; tags: N-terminal GST; dsDNA, one strand shown. The procedure, abridged: as §1

The target of a further experiment is ELF1 (Homo sapiens, UniProt P32519 1-619). The conditions noted are these: protein: recombinant; tags: N-terminal GST; dsDNA, one strand shown. In outline:
as §1

The target of a further experiment is T5, EHF (Homo sapiens, UniProt Q9NZC4 1-300).
T5 sequence: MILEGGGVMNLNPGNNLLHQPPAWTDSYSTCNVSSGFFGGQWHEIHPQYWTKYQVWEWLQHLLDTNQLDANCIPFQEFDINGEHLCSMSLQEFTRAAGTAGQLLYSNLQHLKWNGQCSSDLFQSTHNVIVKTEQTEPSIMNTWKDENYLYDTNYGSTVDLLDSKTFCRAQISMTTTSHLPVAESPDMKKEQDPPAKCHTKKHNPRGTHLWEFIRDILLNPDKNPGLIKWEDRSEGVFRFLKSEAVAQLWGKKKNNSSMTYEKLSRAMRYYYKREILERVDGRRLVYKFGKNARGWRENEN
To be noted: protein: recombinant; tags: N-terminal GST; dsDNA, one strand shown. The procedure, abridged:
as §1

Another experiment concerns the target SPI1 (Homo sapiens, UniProt P17947 1-270). The conditions noted are these: protein: recombinant; tags: N-terminal GST; dsDNA, one strand shown. In outline: as §1
In another experiment the target is SPIB (Homo sapiens, UniProt Q01892 1-262). The conditions noted are these: protein: recombinant; tags: N-terminal GST; dsDNA, one strand shown. In outline: as §1
Sequence of SPIB (Q01892 whole entry): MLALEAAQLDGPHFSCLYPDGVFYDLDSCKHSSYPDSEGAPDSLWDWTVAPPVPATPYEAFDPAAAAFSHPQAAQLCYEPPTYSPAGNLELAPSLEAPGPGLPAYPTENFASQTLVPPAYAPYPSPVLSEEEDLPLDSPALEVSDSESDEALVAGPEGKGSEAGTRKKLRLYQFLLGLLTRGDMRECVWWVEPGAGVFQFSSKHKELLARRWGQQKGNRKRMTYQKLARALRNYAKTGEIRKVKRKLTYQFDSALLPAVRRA
Another experiment concerns the target T6, ELK3 (Homo sapiens, UniProt P41970 1-407).
T6 sequence: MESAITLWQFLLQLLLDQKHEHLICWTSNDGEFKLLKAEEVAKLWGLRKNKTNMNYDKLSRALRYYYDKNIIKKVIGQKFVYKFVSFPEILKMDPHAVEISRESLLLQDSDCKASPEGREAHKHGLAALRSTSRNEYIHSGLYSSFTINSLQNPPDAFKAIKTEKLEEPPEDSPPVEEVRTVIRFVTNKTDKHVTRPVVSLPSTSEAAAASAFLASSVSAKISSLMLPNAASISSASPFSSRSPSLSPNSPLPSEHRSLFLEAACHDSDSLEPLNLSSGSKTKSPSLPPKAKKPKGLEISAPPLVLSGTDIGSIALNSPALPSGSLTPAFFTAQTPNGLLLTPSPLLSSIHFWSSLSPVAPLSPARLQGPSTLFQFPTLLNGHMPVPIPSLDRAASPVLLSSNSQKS
To be noted: protein: recombinant; tags: N-terminal GST; dsDNA, one strand shown. In outline: as §1

The target in a further experiment is T7, FEV (Homo sapiens, UniProt Q99581 1-238).
T7 sequence: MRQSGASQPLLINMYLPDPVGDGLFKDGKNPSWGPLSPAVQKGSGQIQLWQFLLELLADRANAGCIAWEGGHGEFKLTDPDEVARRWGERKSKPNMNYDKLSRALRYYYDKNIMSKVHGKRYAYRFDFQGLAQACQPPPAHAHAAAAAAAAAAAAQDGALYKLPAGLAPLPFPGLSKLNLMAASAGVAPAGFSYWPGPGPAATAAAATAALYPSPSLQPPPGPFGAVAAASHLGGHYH
The conditions noted are these: protein: recombinant; tags: N-terminal GST; dsDNA, one strand shown. In outline: as §1

In another experiment the target is ETV5 (Homo sapiens, UniProt P41161 1-510). The conditions noted are these: protein: recombinant; tags: N-terminal GST; dsDNA, one strand shown. In outline:
as §1

In another experiment the target is HSF1 (Homo sapiens, UniProt Q00613 1-529). To be noted: protein: recombinant; tags: N-terminal GST; chain copies: 3; dsDNA, one strand shown. The procedure, abridged: as §1
Sequence of HSF1 (Q00613 whole entry): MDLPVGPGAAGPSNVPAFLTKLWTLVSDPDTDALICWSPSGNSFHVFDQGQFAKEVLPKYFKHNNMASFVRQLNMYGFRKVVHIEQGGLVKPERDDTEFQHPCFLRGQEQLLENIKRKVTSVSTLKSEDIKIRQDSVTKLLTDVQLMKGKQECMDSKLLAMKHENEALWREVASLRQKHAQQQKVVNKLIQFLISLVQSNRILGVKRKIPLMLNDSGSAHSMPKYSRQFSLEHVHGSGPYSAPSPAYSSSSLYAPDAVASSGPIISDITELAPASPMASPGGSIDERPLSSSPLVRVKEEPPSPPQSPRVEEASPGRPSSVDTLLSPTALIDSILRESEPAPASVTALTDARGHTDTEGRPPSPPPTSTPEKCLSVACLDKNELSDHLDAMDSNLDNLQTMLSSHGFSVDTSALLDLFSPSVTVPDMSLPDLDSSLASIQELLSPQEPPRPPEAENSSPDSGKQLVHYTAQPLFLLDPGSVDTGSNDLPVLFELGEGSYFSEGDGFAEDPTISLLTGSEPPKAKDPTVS
In the next experiment the target is T8, SPIC (Homo sapiens, UniProt Q8N5J4 1-248).
T8 sequence: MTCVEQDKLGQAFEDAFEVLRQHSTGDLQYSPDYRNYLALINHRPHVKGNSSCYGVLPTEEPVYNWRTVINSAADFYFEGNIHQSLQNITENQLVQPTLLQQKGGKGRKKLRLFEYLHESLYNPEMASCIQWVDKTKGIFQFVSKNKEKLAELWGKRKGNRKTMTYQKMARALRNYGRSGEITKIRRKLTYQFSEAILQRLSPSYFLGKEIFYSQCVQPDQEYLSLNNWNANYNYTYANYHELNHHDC
To be noted: protein: recombinant; tags: N-terminal GST; dsDNA, one strand shown. In outline: as §1

The target in the next experiment is T9, ELK4 (Homo sapiens, UniProt P28324-2 1-405).
T9 sequence: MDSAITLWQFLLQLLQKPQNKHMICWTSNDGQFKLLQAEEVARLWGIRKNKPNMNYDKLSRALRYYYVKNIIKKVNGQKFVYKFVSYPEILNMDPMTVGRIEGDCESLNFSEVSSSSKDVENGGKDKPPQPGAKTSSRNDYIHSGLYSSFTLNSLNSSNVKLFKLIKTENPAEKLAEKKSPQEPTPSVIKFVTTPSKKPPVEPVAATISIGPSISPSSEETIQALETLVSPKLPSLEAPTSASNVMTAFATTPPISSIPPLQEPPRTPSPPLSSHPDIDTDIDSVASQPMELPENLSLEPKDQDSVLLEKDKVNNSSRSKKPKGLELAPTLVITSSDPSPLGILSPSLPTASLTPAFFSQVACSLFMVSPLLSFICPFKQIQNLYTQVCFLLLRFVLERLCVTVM
The conditions noted are these: protein: recombinant; tags: N-terminal GST; dsDNA, one strand shown. In outline: as §1

Another experiment addresses T10, ETV2 (Homo sapiens, UniProt O00321 1-342).
T10 sequence: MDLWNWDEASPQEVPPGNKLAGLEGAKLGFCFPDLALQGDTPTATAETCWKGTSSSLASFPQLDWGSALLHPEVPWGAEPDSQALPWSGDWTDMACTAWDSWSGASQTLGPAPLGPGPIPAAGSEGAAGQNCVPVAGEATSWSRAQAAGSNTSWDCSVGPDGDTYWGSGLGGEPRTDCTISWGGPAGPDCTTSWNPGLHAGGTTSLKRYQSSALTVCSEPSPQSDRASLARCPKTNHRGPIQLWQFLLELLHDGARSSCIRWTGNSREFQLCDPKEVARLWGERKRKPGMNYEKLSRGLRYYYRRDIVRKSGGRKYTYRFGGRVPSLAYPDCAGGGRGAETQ
To be noted: protein: recombinant; tags: N-terminal GST; dsDNA, one strand shown. The procedure, abridged: as §1

Another experiment deals with CRX (Homo sapiens, UniProt O43186 1-299). To be noted: protein: recombinant; tags: N-terminal GST; dsDNA, one strand shown. In outline:
as §1

A further experiment concerns the target ETV1 (Homo sapiens, UniProt P50549 1-477). To be noted: protein: recombinant; tags: N-terminal GST; dsDNA, one strand shown. The procedure, abridged:
as §1

Sequence of ELF1 (P32519 whole entry): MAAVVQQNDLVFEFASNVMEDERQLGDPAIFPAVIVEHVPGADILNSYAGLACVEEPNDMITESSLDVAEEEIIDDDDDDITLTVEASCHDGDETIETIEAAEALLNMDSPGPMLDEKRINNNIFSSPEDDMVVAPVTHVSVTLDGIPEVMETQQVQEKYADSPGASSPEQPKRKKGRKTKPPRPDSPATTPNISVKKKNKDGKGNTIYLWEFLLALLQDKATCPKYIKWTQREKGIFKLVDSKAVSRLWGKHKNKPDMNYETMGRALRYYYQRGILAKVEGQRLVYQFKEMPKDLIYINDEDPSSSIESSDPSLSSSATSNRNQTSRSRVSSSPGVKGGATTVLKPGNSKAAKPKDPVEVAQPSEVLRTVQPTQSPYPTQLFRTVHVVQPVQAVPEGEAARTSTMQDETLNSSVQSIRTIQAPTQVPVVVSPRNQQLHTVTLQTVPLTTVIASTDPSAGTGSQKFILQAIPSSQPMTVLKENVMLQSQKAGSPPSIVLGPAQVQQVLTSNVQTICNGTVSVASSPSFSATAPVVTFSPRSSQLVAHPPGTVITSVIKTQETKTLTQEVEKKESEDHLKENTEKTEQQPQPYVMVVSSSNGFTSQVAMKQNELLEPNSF
Sequence of ETV1 (P50549 whole entry): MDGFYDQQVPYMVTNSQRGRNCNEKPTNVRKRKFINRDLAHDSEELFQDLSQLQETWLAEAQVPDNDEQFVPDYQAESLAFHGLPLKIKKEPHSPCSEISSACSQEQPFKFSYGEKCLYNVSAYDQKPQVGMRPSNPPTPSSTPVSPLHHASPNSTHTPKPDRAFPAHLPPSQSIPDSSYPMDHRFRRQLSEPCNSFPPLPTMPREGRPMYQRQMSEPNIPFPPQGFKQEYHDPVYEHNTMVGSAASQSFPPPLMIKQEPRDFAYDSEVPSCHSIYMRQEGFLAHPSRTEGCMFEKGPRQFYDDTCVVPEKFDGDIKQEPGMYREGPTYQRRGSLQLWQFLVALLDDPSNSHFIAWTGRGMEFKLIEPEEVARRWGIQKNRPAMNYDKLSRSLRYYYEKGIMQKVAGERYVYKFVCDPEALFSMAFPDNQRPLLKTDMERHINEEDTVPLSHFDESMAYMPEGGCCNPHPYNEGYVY
Sequence of CRX (O43186 whole entry): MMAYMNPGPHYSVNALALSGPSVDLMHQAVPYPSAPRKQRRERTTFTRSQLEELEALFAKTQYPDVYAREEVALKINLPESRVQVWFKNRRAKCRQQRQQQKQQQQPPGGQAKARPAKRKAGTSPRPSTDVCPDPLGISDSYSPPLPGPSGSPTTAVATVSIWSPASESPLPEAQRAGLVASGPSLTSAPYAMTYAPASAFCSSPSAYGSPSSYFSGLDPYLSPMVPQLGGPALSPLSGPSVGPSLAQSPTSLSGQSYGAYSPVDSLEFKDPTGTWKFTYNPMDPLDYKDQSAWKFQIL
Sequence of ETV5 (P41161 whole entry): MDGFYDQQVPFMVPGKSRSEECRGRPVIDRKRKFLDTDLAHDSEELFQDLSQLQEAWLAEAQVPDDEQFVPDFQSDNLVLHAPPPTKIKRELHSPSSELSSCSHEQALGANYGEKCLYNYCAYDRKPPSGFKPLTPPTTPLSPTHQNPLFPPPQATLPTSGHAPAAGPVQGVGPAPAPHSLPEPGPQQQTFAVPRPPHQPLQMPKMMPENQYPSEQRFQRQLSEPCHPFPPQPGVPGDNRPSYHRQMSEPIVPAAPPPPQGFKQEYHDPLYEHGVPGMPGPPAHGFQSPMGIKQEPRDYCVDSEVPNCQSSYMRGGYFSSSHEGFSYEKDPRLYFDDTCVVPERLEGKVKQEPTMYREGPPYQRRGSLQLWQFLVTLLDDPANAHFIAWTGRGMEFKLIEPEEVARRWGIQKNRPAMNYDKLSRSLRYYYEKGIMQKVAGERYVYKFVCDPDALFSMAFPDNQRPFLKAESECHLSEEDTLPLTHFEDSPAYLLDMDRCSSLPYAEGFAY

For TAACGG, the binding signal is 1.1 fold enrichment (6-mer frequency, TF over GST control) in the experiment with FLI1; 1.18 fold enrichment (6-mer frequency, TF over GST control) in the experiment with ELK1; 1.03 fold enrichment (6-mer frequency, TF over GST control) with GABPA; 1.08 fold enrichment (6-mer frequency, TF over GST control) in the experiment with ERG; 1.03 fold enrichment (6-mer frequency, TF over GST control) with ELF1; 1.14 fold enrichment (6-mer frequency, TF over GST control) with EHF. Further, the binding signal in the experiment with SPI1 was 1.21 fold enrichment (6-mer frequency, TF over GST control); with SPIB, 1.13 fold enrichment (6-mer frequency, TF over GST control); in the experiment with ELK3, 1.03 fold enrichment (6-mer frequency, TF over GST control); with FEV it was 1.1 fold enrichment (6-mer frequency, TF over GST control); with ETV5, 1.09 fold enrichment (6-mer frequency, TF over GST control); with HSF1, 1.03 fold enrichment (6-mer frequency, TF over GST control). For the same sequence, the binding signal with SPIC was 1.07 fold enrichment (6-mer frequency, TF over GST control); with ELK4, 1.02 fold enrichment (6-mer frequency, TF over GST control); with ETV2, 1.11 fold enrichment (6-mer frequency, TF over GST control); with CRX it was 1.21 fold enrichment (6-mer frequency, TF over GST control); with ETV1 it was 1.04 fold enrichment (6-mer frequency, TF over GST control).

Values taken from article PMC7862700, “An all-to-all approach to the identification of sequence-specific readers for epigenetic DNA modifications on cytosine”.
